Assay in all cases: NCI-60 one-dose screen, 48 h (100 = growth as untreated, 0 = no growth, -100 = all killed)
Common to all, as to conditions: 10 µM unless noted

For experiment [1], the system named is NCI-H23 lung.
For experiment [2], the system named is NCI-H226 lung.
Experiment [3] deals with NCI-H322M lung.
Experiment [4] concerns HOP-62 NSCLC.
Experiment [5] concerns HOP-92 NSCLC.
Experiment [6] deals with NCI-H522 lung.
In experiment [7] the test system is A549/ATCC NSCLC.
Experiment [8] deals with 786-0 renal.
The test system of experiment [9] is COLO 205 colon.
In experiment [10] the test system is DU-145 prostate.
In experiment [11] the test system is K-562 leukemia.
Experiment [12] deals with MALME-3M melanoma.
The test system of experiment [13] is MDA-MB-231 breast.
For experiment [14], the system named is RXF 393 renal.
In experiment [15] the test system is SF-268 CNS.
For experiment [16], the system named is SF-295 CNS.
Experiment [17] has as its system SF-539 CNS.
In experiment [18] the test system is UACC-257 melanoma.
Experiment [19] deals with M14 melanoma.
Experiment [20] deals with NCI-H460 lung.

Compounds without any hit were thinned out: in the full panel of roughly 83,000, 20% have a hit.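 Results are percent growth after 48 hours of single-concentration exposure. 100 means growth as in untreated cells, lower positive values show inhibition; negative values down to -100 show cell death.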 Unmarked numbers belong to inactive results. The source made the active and inactive calls. The calls were made as follows: active = growth percent below 10; inactive = the rest.

Turning to `O=C(OC1CCCC1)c1ccccc1Cl`, the growth in [1] is 106%; in experiment [2] it was 104%; in experiment [3], 99.7%; in experiment [4], 97.1%; in experiment [5], 96.2%; in [6] it was 93.1%. The growth in [7] is 105%; in experiment [8], 101%; in experiment [9] it was 107%; in experiment [10], 109%; in [11] it was 106%; in experiment [12] it was 102%. Further, the growth is 97.3% in experiment [13]; 112% in experiment [14]; 104% in experiment [15]; 100% in experiment [16]; 98.6% in experiment [17]; 109% in experiment [18]. Also, in experiment [19], the growth is 101%.

With `Cc1onc(-c2c(F)cccc2Cl)c1-c1ncc(-c2ccc(Br)cc2)o1`, the growth in [1] was 42.1%; in experiment [2], 73.1%; in [4], 59.3%; in experiment [20], 4.75% (active); in experiment [5], 61.3%; in experiment [6], 41.9%. Further, the growth in experiment [7] is 41.7%; in [8], 10.7%; in experiment [9], 49.6%; in experiment [10] it was 50%; in experiment [11] it was 24%; in experiment [12] it was 45.2%. Besides, the growth in experiment [13] was 52.3%; in [14], 58.7%; in experiment [15], 43.1%; in experiment [16] it was 36.4%; in experiment [17] it was 39.6%; in experiment [18], 23.7%. Also, the growth in [19] is 54.3%.

Take `Nc1c(Br)cc(O)c2c1C(=O)c1ccccc1C2=O`: the growth in [1] was 32.8%; in experiment [2] it was 108%; in [4] it was 117%; in experiment [20] it was 102%; in [5], 70.9%; in experiment [6], 54%. Besides, the growth in experiment [7] was 96.1%; in experiment [8], 106%; in experiment [9], 135%; in experiment [10], 91.6%; in [11], 66.3%; in experiment [12] it was 89.5%. Further, the growth was 77.5% in experiment [13]; 80.5% in [14]; 60.3% in [15]; 114% in experiment [16]; 89.1% in [18]; 100% in experiment [19].

For `O=C1Nc2ccccc2/C1=C\c1ccccc1O`, the growth is 93.2% in experiment [2]; 80.5% in experiment [3]; 87.9% in [4]; 98.7% in [20]; 46.6% in experiment [5]; 61.6% in experiment [6]. Also, the growth in experiment [7] was 114%; in [8], 98.8%; in experiment [9], 124%; in experiment [10], 88.6%; in [11] it was 73.1%; in experiment [12], 78%. The growth is 83.6% in experiment [13]; 106% in experiment [14]; 89.7% in [15]; 96.6% in [16]; 88.7% in experiment [17]; 94% in experiment [18].

On to `Cc1ccc(C2CCCCC2)cc1Br`, for which the growth in experiment [2] was 97.7%; in experiment [3], 99.2%; in experiment [4], 91.3%; in [20], 108%; in experiment [5], 95%; in experiment [6], 91.3%. Moreover, the growth in experiment [7] was 89.4%; in experiment [8], 96.4%; in experiment [9] it was 101%; in experiment [10], 105%; in experiment [11], 100%; in [12] it was 100%. Further, the growth in [13] is 97.4%; in experiment [14], 105%; in experiment [15], 99.5%; in [16], 95.5%; in experiment [17], 101%; in [18] it was 88.8%.

With `CC12CCC3c4ccc(O)cc4CCC3C1CCC2=O` (stereo unspecified), the growth in [1] was 104%; in experiment [2] it was 97%; in experiment [4] it was 98.1%; in experiment [20], 105%; in experiment [5], 104%; in [6], 70%. Further, the growth was 92.3% in experiment [7]; 94.5% in [8]; 103% in experiment [9]; 112% in experiment [10]; 93.9% in experiment [11]; 113% in experiment [12]. The growth is 83.5% in [13]; 103% in experiment [14]; 99% in experiment [15]; 112% in experiment [16]; 96.6% in [17]; 93.8% in [18]. In addition, the growth in experiment [19] is 102%.

As to `C=CCN1CCCC1=O`, the growth in [1] is 106%; in experiment [2], 102%; in experiment [4] it was 106%; in [5], 99.6%; in [6], 101%; in experiment [7], 112%. The growth in experiment [8] is 105%; in experiment [9] it was 95.4%; in experiment [10] it was 114%; in experiment [11] it was 86.7%; in experiment [12], 96.9%; in [13] it was 94.7%. The growth in experiment [14] was 128%; in experiment [15], 108%; in [16] it was 98.3%; in experiment [17] it was 93%; in experiment [18] it was 119%; in [19], 98.8%.

For `NC(CCl)=NCC12CC3CC(CC(C3)C1)C2`, the growth is -7.12% (active) in experiment [1]; -0.0494% (active) in experiment [2]; -66.1% (active) in experiment [4]; -57.6% (active) in experiment [20]; -37.6% (active) in [5]; -58.7% (active) in [6]. Besides, the growth in [7] is -47.1% (active); in experiment [8], -80.2% (active); in experiment [9] it was -96% (active); in [10] it was -42.7% (active); in experiment [11], -15.1% (active); in experiment [12], 25.4%. In addition, the growth in experiment [13] was -15.8% (active); in experiment [15], -3.73% (active); in experiment [16], 26.4%; in experiment [17], -11% (active); in experiment [18], -71.2% (active); in experiment [19], -61.3% (active).

Regarding `COc1ccc(/C=N/NC(=O)COCC(=O)N/N=C/c2ccc(OC)cc2)cc1`, the growth in experiment [1] is 107%; in [2] it was 99.5%; in experiment [4] it was 117%; in experiment [20], 107%; in experiment [5], 92.5%; in experiment [6], 107%. Besides, the growth in [7] was 98.3%; in experiment [8] it was 106%; in [9], 111%; in [10], 113%; in experiment [11] it was 102%; in [12], 115%. The growth in experiment [13] was 98.4%; in [14], 104%; in experiment [15], 110%; in experiment [16] it was 97.1%; in experiment [17], 100%; in experiment [18], 96.6%. The growth in [19] was 115%.

These data come from PubChem BioAssay (NCI).
